Screens (PubChem BioAssay)
MITF primary = inhibitors of human MITF; O75030; AlphaScreen MITF homodimerization, bead proximity signal; inhibition, % at 2.6 µM; 0.91% of 650,000 active; AID 1259374; in the data active means inhibition above about 50%
FBW7 activator = activators of human E3 ligase FBW7 | AID 1259310 | normalized activity (activation), % at 26.1 µM | 0.13% of 650,000 active | AlphaScreen FBW7–phospho-cyclin E peptide binding, activator screen | Q969H0; in the data active means normalized activity above about 1.9%;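 further: purified mutant Fbw7 with reduced substrate affinity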
GPR151 ag = human GPR151 activation | Q8TDV0 | PathHunter beta-arrestin GPR151 cells, luminescence | activation, % at 11.2 µM | 1% of 650,000 active | AID 1508602; in the data active means activation above about 4.9%
TEAD-YAP block = TEAD-YAP interaction inhibition | AID 1259422 | 1.4% of 640,000 active | HEK-TIYL cells, TEAD-Gal4/YAP UAS-luciferase luminescence | inhibition, % at 9.12 µM; in the data active means inhibition above about 32%
GPR151 confirm = confirmation of human GPR151 activators. GPR151 PathHunter beta-arrestin cells, luminescence, 90 min; % of EA-reagent control over plate median. 6,700 tested, under 10 active. shares compounds with GPR151 ag. AID 1508609. activation, % at 11.2 µM;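 active means mean percent activation across replicates above the confirmation screen cutoff of 4.91%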
GPR119 ag = counter-screen for GPR151 activators: effect on human GPR119; activation, % at 11.2 µM; GPR119 PathHunter beta-arrestin cells, luminescence, 90 min; 0 = compound-well median, 100 = enzyme-acceptor control; AID 1508611; 0.3% of 6,700 active; shares compounds with GPR151 ag;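 active means mean percent activation in the counterscreen above 29.09%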;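 further: counterscreen on off-target GPR119 to flag nonselective hits from the GPR151 activator screen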
Target sequence (Q8TDV5 whole entry, looked up): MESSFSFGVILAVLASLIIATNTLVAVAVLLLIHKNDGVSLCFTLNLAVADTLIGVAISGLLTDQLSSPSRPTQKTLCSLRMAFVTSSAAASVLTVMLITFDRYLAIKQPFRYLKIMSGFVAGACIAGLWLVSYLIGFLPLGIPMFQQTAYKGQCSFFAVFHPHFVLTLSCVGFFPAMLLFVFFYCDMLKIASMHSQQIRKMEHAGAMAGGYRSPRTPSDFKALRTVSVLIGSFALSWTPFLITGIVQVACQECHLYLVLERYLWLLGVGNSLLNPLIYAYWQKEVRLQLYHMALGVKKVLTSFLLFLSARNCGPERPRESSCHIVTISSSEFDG
Of the large screens only hits and unclear results are named; the others gave an inactive call (follow-up assays come after a bar, where shown). Most compounds without a hit are left out; they make up all but 3.5% or so of the library.

CCOc1ccc(Nc2n[nH]c(=S)n2-c2ccc(OCC)cc2)cc1	GPR151 ag 6.3 | GPR151 confirm inactive | GPR119 ag inactive
CCn1c2c(c(=O)[nH]c1=O)C(c1ccc(OC)cc1)C1=C(CC(C)(C)CC1=O)N2 (stereo not given)	none
CCC(C)C(=O)C(=O)NCC1Cc2cc(-c3cncnc3)cc(Cl)c2O1 (stereo not given)	none
COc1ccccc1N1CCN(S(=O)(=O)c2ccc(Br)cc2C)CC1	GPR151 ag 8.5 | GPR151 confirm inactive | GPR119 ag inactive
CC(=O)c1ccc(NC(=O)CSc2ccc3nnc(-c4ccc(C)cc4)n3n2)cc1	GPR151 ag 5.8 | GPR151 confirm inactive | GPR119 ag inactive
O=C(CN1CCN(C(=O)c2ccccc2)CC1)Nc1ccc(Br)cn1	GPR151 ag 5.6 | GPR151 confirm inactive | GPR119 ag inactive
CCn1c2ccccc2c2cc(CN3CCN(Cc4cc(OC)c(O)c(OC)c4)CC3)ccc21	none
Cc1ccccc1OCC(=O)NNC(=O)C1c2ccccc2Oc2ccccc21	GPR151 ag 6.0 | GPR151 confirm inactive | GPR119 ag inactive
CCc1c(C)c(C#N)c2nc3ccccc3n2c1N1CCN(CCOc2ccc(Cl)cc2)CC1	none
Cc1cc(Cl)ccc1OC(C)C(=O)NCc1ccco1 (stereo not given)	GPR151 ag 6.9 | GPR151 confirm inactive | GPR119 ag inactive
CCN(CC)S(=O)(=O)c1cc(-c2nnc(Nc3ccc(OCC(N)=O)cc3)c3ccccc23)ccc1C	none
O=S(=O)(NCC(c1ccco1)S(=O)(=O)c1ccc(F)cc1)c1cccs1 (stereo not given)	GPR151 ag 11 | GPR151 confirm inactive | GPR119 ag inactive
CCOc1ccc(CN2CCN(Cc3ccc(OC)c(OC)c3)CC2)cc1	none
CCN(CC)C(=O)C1CCCN(c2nc(NC3CC3)c3ncn(C4CCCCC4)c3n2)C1 (stereo not given)	none
CCOc1ccc(C(=O)N2CCC(c3ncncc3-c3ccncc3)CC2)o1	GPR151 ag 18 | GPR151 confirm inactive | GPR119 ag inactive
Cc1ccc(/C=C(/C#N)c2ccc3c(c2)OCO3)cc1[N+](=O)[O-]	none
COc1ccc(-c2nc(SCC(=O)Nc3ccc4c(c3)OCO4)n[nH]2)cc1	GPR151 ag 6.5 | GPR151 confirm inactive | GPR119 ag inactive
CCOc1ccc(C2C(C(=O)OC3CCCCC3)=C(C)NC3=C2C(=O)CCC3)cc1OC (stereo not given)	none
COC(=O)c1cccc(NS(=O)(=O)c2ccc(SC)cc2)c1C	none
CC(c1ccccc1)N1C(=O)C2C(C(=O)Nc3ccc(Cl)cc3)C3C=CC2(O3)C1C(=O)NC1CCCCC1 (stereo not given)	GPR151 ag 5.2 | GPR151 confirm inactive | GPR119 ag inactive
NC(=O)c1ccccc1NC(=O)/C=C/c1ccccc1	GPR151 ag 7.7 | GPR151 confirm inactive | GPR119 ag inactive
Nc1nc(NCc2nc3ccccc3[nH]2)cc(-c2csc3ccccc23)n1	GPR151 ag 5.6 | GPR151 confirm inactive | GPR119 ag inactive
N/C(=N\OC(=O)/C=C/c1ccccc1)c1cccnc1	none
COCCCNC(=O)c1ccc(CNC(=O)c2ccc3c(c2)OCO3)cc1	GPR151 ag 5.7 | GPR151 confirm inactive | GPR119 ag inactive
NC(=O)C1CC(=O)N(CCCc2ccccc2)C(=Nc2ccccc2)S1 (stereo not given)	none
Cc1cc(C)n2nc(SCC(=O)Nc3c(C)nn(-c4ccccc4)c3C)nc2n1	GPR151 ag 5.4 | GPR151 confirm inactive | GPR119 ag inactive
CCC(C)C1N=C2c3ccccc3N=C(SCc3cccc(F)c3)N2C1=O (stereo not given)	GPR151 ag 5.2 | GPR151 confirm inactive | GPR119 ag inactive
CCn1c(=S)sc2c(=O)n(-c3ccccc3)c(SCC(=O)Nc3ccc(C)cc3)nc21	none
O=C(c1ccc(C#CC2(O)CCCCC2)cc1)N1CCN(c2ccccc2)CC1	none
O=C(Nc1ccccc1)c1cccc(N2CCCC2CO)n1 (stereo not given)	none
O=C1c2ccccc2C(=O)N1CC1c2ccccc2CCN1S(=O)(=O)c1ccc(Cl)s1 (stereo not given)	none
O=C(Nc1ccccc1)N1CCC(CO)(CCc2ccccc2)CC1	GPR151 ag 9.9 | GPR151 confirm inactive | GPR119 ag inactive
C#CCN(CC=C)C(=O)CCc1nnc(CCc2ccccc2OC)o1	none
O=[N+]([O-])c1ccc(N2CCN(c3nc4ccccc4n4nnnc34)CC2)cc1	none
COc1ccccc1N(CC(=O)Nc1ccccc1C(=O)NCC(C)C)S(C)(=O)=O	GPR151 ag 13.4 | GPR151 confirm inactive | GPR119 ag inactive
CCc1ccccc1NC(=O)CN(Cc1ccc(Br)cc1)S(=O)(=O)c1ccccc1	none
CC(C)CC(NC(=O)C(C)NC(=O)CNC(=O)C(NC=O)C(C)C)C(=O)NC(C)C(=O)NC(C(=O)NC(C(=O)NC(C(=O)NC(Cc1c[nH]c2ccccc12)C(=O)NC(CC(C)C)C(=O)NC(Cc1c[nH]c2ccccc12)C(=O)NC(CC(C)C)C(=O)NC(Cc1c[nH]c2ccccc12)C(=O)NC(CC(C)C)C(=O)NC(Cc1c[nH]c2ccccc12)C(=O)NCCO)C(C)C)C(C)C)C(C)C (stereo not given)	GPR151 ag 24, TEAD-YAP block 84 | GPR151 confirm 14 | GPR119 ag 113
Cc1ccc(C)c(NC(=O)CN2CCC(c3nc4ccccc4[nH]3)CC2)c1	GPR151 ag 6.0 | GPR151 confirm inactive | GPR119 ag inactive
COc1ccc(-n2c(C)c(C(C)=O)c3cc(OC(=O)c4cccc(Br)c4)ccc32)cc1	none
O=C(Nc1ccccc1N1CCCC1)c1ccccc1[N+](=O)[O-]	GPR151 ag 5.8 | GPR151 confirm inactive | GPR119 ag inactive
CCN1C(=O)CC(Sc2ccccc2N)C1=O (stereo not given)	none
COc1ccc(C2=NN(C(=O)c3ccccc3)C(c3cccc([N+](=O)[O-])c3)C2)cc1 (stereo not given)	none
CC[C@H](C)[C@@H]1NC(=O)[C@@H]2C[C@H](NCc3cnn(-c4cccc(F)c4)c3)CN2C1=O	none
O=C1NCC(O)=C1C=Nc1ccc(O)cc1	none
COc1cccc(C(c2nnnn2C(C)C)N2CCN(c3ccccc3)CC2)c1OC (stereo not given)	GPR151 ag 5.4 | GPR151 confirm inactive | GPR119 ag inactive
Cc1cccc(N(Cc2c(F)cccc2Cl)S(C)(=O)=O)c1	GPR151 ag 6.9 | GPR151 confirm inactive | GPR119 ag inactive
COc1c2occc2c(OC)c2c(=O)cc(C(F)(F)C(F)(F)F)oc12	GPR151 ag 5.3 | GPR151 confirm inactive | GPR119 ag inactive
C=CCNS(=O)(=O)c1cc(C(=O)Nc2ccc(OCC)cc2)ccc1F	GPR151 ag 5.7 | GPR151 confirm inactive | GPR119 ag inactive
CCOc1ccc(-c2n[nH]c3c2C(c2ccc(F)cc2)NC3=O)cc1 (stereo not given)	none
CC(C)CC(=O)NC(Nc1ccccc1[N+](=O)[O-])C(Cl)(Cl)Cl (stereo not given)	none
Cc1c(NC(=S)NC(=O)c2oc3ccccc3c2C)cccc1-c1nc2ccccc2s1	GPR151 ag 10 | GPR151 confirm inactive | GPR119 ag inactive
COc1ccc(Nc2nc(C(=O)N3CCCCC3)cs2)cc1	none
CCC(C)NCCCOc1ccc([N+](=O)[O-])c(C)c1 (stereo not given)	none
COc1ccc(S(=O)(=O)Nc2ccc(O)c(Br)c2)cc1	GPR151 ag 5.9 | GPR151 confirm inactive | GPR119 ag inactive
c1cncc(CNc2nc(N3CCC(N4CCOCC4)CC3)nc3c2ncn3-c2ccsc2)c1	none
